# Hit rate of the full screen: of about 50,000 compounds, about 800 (1.6%) showed an effect of 50% or more. For the sample, strong results were picked, then their nearest neighbours and some compounds at random.
# Molecular target: Bcl-2-like protein 10 (Homo sapiens) (UniProt Q9HD36)
# Test: Phenotype converters, Bcl-B/TR3 peptide binding displacement, primary biochemical FP (AID 1240);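 note: 0% = Bcl-B with tracer peptide and DMSO and 100% = tracer peptide lacking Bcl-B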
# Settings: GST-Bcl-B / FITC-TR3 peptide fluorescence polarization; stronger effect = higher value; compound at 3.75 mg/L
# Chain of Bcl-2-like protein 10 (Homo sapiens) (Q9HD36 whole entry, looked up): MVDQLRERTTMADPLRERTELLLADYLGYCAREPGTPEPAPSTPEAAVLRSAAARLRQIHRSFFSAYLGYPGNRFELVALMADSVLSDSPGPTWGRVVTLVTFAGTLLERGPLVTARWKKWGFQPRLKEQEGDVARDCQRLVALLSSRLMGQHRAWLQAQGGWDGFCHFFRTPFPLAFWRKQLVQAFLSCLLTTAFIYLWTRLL
row,Structure (SMILES),displacement
1,COC(=O)CN1C(=O)/C(=C/c2ccc(OCc3ccc(Cl)cc3)c(OC)c2)SC1=S,87.2%
2,COc1ccc(N2C(=O)NC(=O)/C(=C/c3ccc(-c4ccccc4[N+](=O)[O-])o3)C2=O)cc1,-46.3%
3,O=C(O)C(Cc1ccccc1)n1c(O)c(/C=C2\C=Nc3ccccc32)sc1=S (stereo not drawn),-2.3%
4,COC(=O)c1cccc(N2C(=O)C=CC2=O)c1,1%
5,O=C(/C=C/c1ccc(-c2ccc(Cl)cc2Cl)o1)c1ccco1,3.4%
6,COc1cc(C)nc(Nc2nc(C)c3ccc(C)cc3n2)n1,13.2%
7,COc1ccc(OC)c(/C=C2/SC(=O)N(CNc3ccc(Br)cc3C)C2=O)c1,90.9%
8,O=[N+]([O-])c1cccc(S(=O)(=O)NCc2ccccc2)c1,-3.3%
9,CCOc1cc(/C=C2\Sc3ccccc3C2=O)ccc1OC,0.2%
10,CC(=O)NC1=NC(=O)/C(=C/c2cc(C)n(-c3ccc(C(=O)O)cc3)c2C)S1,-89.7%
11,COc1cc(OC)cc(C(=O)Nc2cccc(-c3nc4cc(C)cc(C)c4o3)c2C)c1,58.7%
12,CC(=O)Nc1cccc(NS(=O)(=O)c2ccccc2)c1,9.1%
13,CC(=O)C1=C(O)C(=O)N(CCN2CCNCC2)C1c1cccc(F)c1 (stereo not drawn),-17.2%
14,NC(=O)c1cccc(N=Cc2cc(Cl)cc(Cl)c2O)c1,145%
15,CC1=C(C#N)c2nc(N)c(C#N)c(C)c2/C1=C\c1ccc(C)o1,-4.4%
16,COC(=O)C1=C(C)N(c2ccc(C)c(C)c2)/C(=C\c2ccc(OCC(=O)Nc3ccccc3OC)cc2)C1=O,68%
17,COc1cc(OC)c([N+](=O)[O-])cc1/C=C1\C=C(c2ccc(Br)cc2)OC1=O,49.1%
18,COc1ccc(OC(C)C(=O)Nc2ccc3c(c2)OCCO3)cc1 (stereo not drawn),-4.5%
19,Cc1ccc(N2C(=O)C(=O)/C(=C(/O)c3ccccc3)C2c2ccc(O)cc2)cc1Cl (stereo not drawn),-3.5%
20,Cc1oc2c(CN(CC(C)C)CC(C)C)c(O)ccc2c(=O)c1-c1nc2ccccc2s1,12.7%
21,CCOc1ccccc1NC1=CC(=O)CC(c2ccccc2)C1 (stereo not drawn),-8.1%
22,Cn1cc(C=C2C(=O)NC(=S)NC2=O)c2ccccc21,8.8%
23,N#C/C(=C\c1ccc(-c2ccc(Cl)cc2)o1)c1ccc(Cl)cc1,123%

row,Structure (SMILES),displacement
1,CCOP(=O)(OCC)C(Nc1ccccc1)c1ccc2c(c1)OCO2 (stereo not drawn),13.6%
2,CCOC(=O)C1=C(C)N=c2s/c(=C/c3ccc(C)cc3)c(=O)n2C1c1ccccc1 (stereo not drawn),2.5%
3,CC(=NCCc1ccccc1)c1c(C(F)(F)F)[nH]n(-c2nc3ccccc3s2)c1=O,-8.3%
4,N#C/C(=C\c1cn(CC(=O)Nc2ccccc2)c2ccccc12)C(=O)Nc1ccc(F)cc1,-30.3%
5,COc1ccc(/C=C2\C=C(c3ccc(C)cc3)OC2=O)cc1C,10.4%
6,Cc1ccc(C23CC4CC(CC(C(=O)Nc5ccc(F)cc5F)(C4)C2)C3)cc1,-3.1%
7,Cc1ccc(-n2c(C)cc(C=C3C(=O)NC(=S)NC3=O)c2C)cc1C,0.1%
8,CC(C)(C)NC(=O)c1cc2nc(-c3ccccc3)cc(C(F)(F)F)n2n1,13%
9,CCOc1cc(/C=c2\sc3nc4ccccc4n3c2=O)ccc1OCCOc1ccc(Br)cc1,19%
10,CCO/C=N/C1=C(C#N)C(c2ccccc2)C2=C(CC(C)(C)CC2=O)O1 (stereo not drawn),4.5%
11,COc1ccc(N2C(=O)NC(=O)/C(=C/c3ccc(I)o3)C2=O)cc1,3.6%
12,Cc1cc(OCC(O)CNC(C)C)cc(C)c1Cl (stereo not drawn),3.1%
13,COc1ccc(/C=C2/Sc3ccccc3C2=O)cc1[N+](=O)[O-],-5.3%
14,CCC(c1ccccc1)c1nnc(NC(=O)Nc2cccc(Cl)c2)s1 (stereo not drawn),-0.8%
15,CCc1ccc(OCC(=O)Nc2ccc3ccccc3c2)cc1,11.4%
16,O=C(c1ccc(Cl)cc1Cl)N1CCN(c2nc3ccc([N+](=O)[O-])cc3s2)CC1,100%
17,CC(=O)NC1=NC(=O)/C(=C\c2cccc(F)c2)S1,-29.1%
18,COc1ccc(C(=O)Nc2sc(Cc3ccccc3)c(C)c2C(N)=O)cc1,-16.5%
19,CCCCCOC(=O)C1=C(C)NC(=O)NC1c1ccc(Br)cc1 (stereo not drawn),8.5%
20,Cc1ccc(N2C(=O)NC(=O)/C(=C\c3ccc(N(C)C)c(Br)c3)C2=O)cc1,10.1%
21,COc1ccc(OC)c(/C=C2\SC(N3CCCC3)=NC2=O)c1,-16.2%
22,Cc1ccc2[nH]c(C)c(CN(C)Cc3ccccc3)c(=O)c2c1,-15.8%
23,O=[N+]([O-])c1cc(C(F)(F)F)ccc1N/N=C/c1ccc(F)cc1,6.3%

row,Structure (SMILES),displacement
1,O=C1NC(=Nc2cccnc2)S/C1=C\c1cccc(F)c1,146%
2,O=C(NCc1ccncc1)c1ccc(Cl)cc1,-3.5%
3,COc1cc(/C=C(\C#N)c2nc3ccc(C)cc3[nH]2)cc(OC)c1O,-65.6%
4,O=C(COc1ccc2ccc(=O)oc2c1)OCc1ccccc1,10.9%
5,C/C(=N/NC(=O)c1sc2cc(F)ccc2c1Cl)c1cccs1,132%
6,Cc1ccccc1C(=O)O/N=C(\N)c1cccc([N+](=O)[O-])c1,-7.1%
7,COc1cc(/C=N\n2nnnc2N)ccc1OCc1ccc(F)cc1,10.6%
8,CCc1ccccc1NC(=O)/C(C#N)=C\c1ccc(Sc2ccccc2)o1,-12.2%
9,N=C1S/C(=C\c2ccc3c(c2)OCO3)C(=O)N1c1ccc(F)cc1,2.6%
10,CC1(C)NN(c2ccccc2)C(=S)N1CN1CCOCC1,55.9%
11,CCOC(=O)C1=C(c2ccccc2)N=c2s/c(=C\c3ccco3)c(=O)n2C1c1cccc(OC)c1OC (stereo not drawn),76.4%
12,Cc1cc(/C=C2/SC(=S)NC2=O)c(C)n1-c1ccccc1,-39.7%
13,CCOC(=O)c1nc2ccccc2[nH]c1=O,14.3%
14,Cc1cc(NCCCN(C)C)n2c(nc3ccccc32)c1C#N,-13.5%
15,COc1ccccc1OCCOc1cccc(/C=C2/SC(=S)N(C)C2=O)c1,95.5%
16,COc1ccccc1C(=O)Nc1nnc(C(C)(C)C)s1,-11.4%
17,CCOC(=O)/C(C#N)=C\c1ccc(F)cc1,2.3%
18,CN(C)c1ccc(/C=C2\SC(N3CCN(C4=NC(=O)/C(=C\c5ccc(N(C)C)cc5)S4)CC3)=NC2=O)cc1,-12.9%
19,CC1=C(C(=O)OC(C)C)C(c2ccccc2Cl)C2=C(CCCC2=O)N1 (stereo not drawn),0%
20,COc1ccc(-c2occ(C(=O)O)c2C(=O)O)cc1,0.2%
21,O=C(/C=C/c1ccc([N+](=O)[O-])cc1)C1C(=O)c2ccccc2C1=O,-6.3%
22,COC(=O)c1ccc(C(=O)OC)c(NC(=O)/C=C/c2ccco2)c1,63.5%
23,CCOP(=O)(OCC)/C(=C(\NC(=O)c1ccccc1)C(=O)Nc1ccccc1C(F)(F)F)c1ccccc1,12.2%

row,Structure (SMILES),displacement
1,O=C(CCc1ccccc1)Nc1ccc(Br)cc1,9.1%
2,Cc1cc(NCCCO)n2c(nc3ccccc32)c1C#N,160%
3,CCOC(=O)C1=C(O)/C(=C/c2ccc(N(C)C)cc2)SC1=Nc1ccc([N+](=O)[O-])cc1,15.5%
4,CC(=O)Nc1ccc(S(=O)(=O)N(Cc2ccccc2)C(C)C)cc1,130%
5,COc1cccc(C(=O)Nc2cc(-c3nc4ccccc4o3)ccc2OC)c1,-29.6%
6,Cc1ccc(/C=C2\SC(=S)N(CCc3ccccc3)C2=O)cc1,17%
7,Cc1cc(C)cc(N2C(=O)NC(=O)/C(=C\c3ccc(Cl)cc3)C2=O)c1,16.4%
8,CCOC(=O)c1ccc(-c2ccc(/C=C3/SC(N)=NC3=O)o2)cc1,-27.3%
9,CCCCNc1cc(=O)n(C)c(=O)n1C,6.5%
10,CCC1=NN2C(=N)/C(=C/c3ccc4c(c3)OCO4)C(=O)N=C2S1,3%
11,COC(=O)c1cc(-c2cccs2)nc2ccc(Br)cc12,104%
12,COc1ccc(Br)cc1/C=C/C(=O)Nc1cccc(-c2nc3ncccc3o2)c1C,95.3%
13,O=C(O)CCCCCN1C(=O)C(O)=C(C(=O)/C=C/c2ccccc2)C1c1ccc([N+](=O)[O-])cc1 (stereo not drawn),-4.6%
14,N/C(Cc1cccc2ccccc12)=N\OC(=O)c1ccc(F)cc1,31.7%
15,O=C1c2ccccc2C(=O)c2c1cccc2S(=O)(=O)Nc1ccc(Cl)cc1,9.5%
16,Cc1ccc(-n2nc3ccc(NC(=O)c4ccco4)cc3n2)cc1,49.3%
17,O=C(Nc1cccc(Oc2ccc3c(c2)C(=O)N(c2ccccc2)C3=O)c1)c1cccc([N+](=O)[O-])c1,12.7%
18,O=C(CN1C(=O)c2ccccc2C1=O)Nc1cc(Cl)ccc1C(=O)O,-6.4%
19,CC1=Nc2ccccc2/C1=C\c1sc(=S)n(-c2ccccc2)c1O,104%
20,Cc1nn(-c2ccccc2)c2sc(C(=O)N/N=C/c3cc4c(cc3[N+](=O)[O-])OCO4)cc12,-1.4%
21,COc1ccc(CNC(=O)CN(c2c(C)n(C)n(-c3ccccc3)c2=O)S(=O)(=O)c2ccccc2)cc1,-6.2%
22,O=C1NC(=O)N(c2ccccc2)C(=O)/C1=C\c1ccc(-c2cccc([N+](=O)[O-])c2)o1,39.3%
23,Cc1ccc(C(=O)N2CCC(C(N)=O)CC2)cc1[N+](=O)[O-],-0.2%

row,Structure (SMILES),displacement
1,Clc1ccccc1C=NN1CCN(Cc2ccccc2Cl)CC1,-2.4%
2,O=C1c2ccccc2C(=O)C12OC(c1ccc(Br)cc1)C1(C(=O)c3ccccc3C1=O)C2c1ccc(F)cc1 (stereo not drawn),2.6%
3,CCc1ccc(NC(=O)c2cncc(Br)c2)cc1,15%
4,Cc1ccc(N2CCCCC2)c2c1C(=O)c1ccccc1C2=O,1.1%
5,COc1ccc(/C=C2\C(=O)NC(=O)N(c3cccc(Br)c3)C2=O)c(OC)c1,122%
6,CCOC(=O)c1c(NC(=O)c2ccc(Cl)cc2Cl)sc(C(=O)Nc2ccccc2C)c1C,1.3%
7,O=C(c1ccc(Br)cc1)N1CCN(c2nc3ccc([N+](=O)[O-])cc3s2)CC1,3.2%
8,Cc1cc(C(=O)N/N=C/c2ccc(Br)c([N+](=O)[O-])c2)n[nH]1,5.2%
9,O=C(Nc1ccc2nc(SCCOc3ccccc3)sc2c1)c1ccccc1Cl,-3.4%
10,O=C(O)c1ccc(CN2CCOCC2)cc1,13.7%
11,Cc1c(Cc2ccccc2)sc(NC(=O)c2ccc([N+](=O)[O-])cc2)c1C(N)=O,65.7%
12,Cc1nc(-c2ccccc2)sc1C(=O)Nc1cccc2ccccc12,13.1%
13,CN1C(=O)/C(=C/c2ccc3c(c2)OCO3)SC1=S,80.3%
14,CC(=O)/C=C/c1ccc(-c2cccc([N+](=O)[O-])c2)o1,-5.2%
15,Cc1ccc(-c2nc3s/c(=C\c4cn(-c5ccccc5)nc4-c4ccccc4)c(=O)n3n2)cc1,8.5%
16,CN(C)CCCNC(=O)/C=C/c1ccc(Cl)cc1,14%
17,Cc1ccc(N2C(=O)NC(=O)/C(=C/c3ccc(C)c([N+](=O)[O-])c3)C2=O)cc1,-16.7%
18,Cc1onc(-c2ccccc2Cl)c1C(=O)Nc1sc(C)c(C)c1C(=O)OC(C)C,-6.3%
19,CCOC(=O)C1=C(C)N=c2s/c(=C\c3ccc(NC(C)=O)cc3)c(=O)n2C1c1ccc(OC)c(OC)c1 (stereo not drawn),88.9%
20,C/C(=N\Nc1nc(C)cc(-c2ccccc2)n1)c1cccc(N)c1,-15.5%
21,CCOC(=O)C(CCOCCOc1c(C)cc(Cl)cc1C)C(=O)OCC,-9.7%
